Assay outcomes deposited in PubChem BioAssay by National Center for Advancing Translational Sciences (NCATS).
Shown are actives, neighbours in structure and some others; about 12% of the full set was active somewhere.
Pf growth 96h = P. falciparum growth inhibition at 96 hour, primary screen for plastid delayed-death inhibitors; 6.9% of 320,000 active; P. falciparum luciferase reporter growth, 96 h; AID 504834; Potency, µM (top dose mostly 28.7 µM), inactives show at the top dose activity change, negative = inhibition, most hits filed as inhibitors; further: on the % scale 0 is the no-effect control and ±100 the full control effect
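Two parasite generations (96 h, 37 C, 5% CO2) of compound exposure in infected erythrocytes (0.05% parasitemia, 2% hematocrit). Luciferase-reporter P. falciparum; decreased luminescence indicates inhibited growth, aimed at apicoplast-acting delayed death.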
SARS PLpro yeast = inhibitors of SARS-CoV papain-like protease in yeast; S. cerevisiae expressing SARS-CoV PLpro, growth rescue; Potency, µM (doses to about 32.9 µM), inactives show top-dose activity, positive = growth rescue, most hits filed as activators; 0.19% of 330,000 active; AID 485353; calls by dose curve; further: 0% is about no effect; nearly all actives have a fitted effect of over 55% in size
Pf growth 48h = P. falciparum growth inhibition at 48 hours (one generation); P. falciparum luciferase growth in erythrocytes, 48 h; Potency, µM (titrated, usually from 28.7 µM), without a hit: at the top dose activity change, negative = inhibition, actives largely listed as inhibitors; 5.9% of 310,000 active; AID 504832; further: on the % scale 0 is the no-effect control and ±100 the full control effect
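Compounds are pin-transferred into medium, infected erythrocytes (2% hematocrit, 0.1% parasitemia final) are added, and plates sit one parasite generation at 37 C in 5% CO2. Detection reagent is then added and luminescence measured.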
Sm TGR block = blocks Schistosoma mansoni thioredoxin glutathione reductase; Q962Y6; purified TGR, DTNB reduction, TNB absorbance 405 nm; 3% of 360,000 active; Potency, µM (doses to about 114 µM), for the others: top-dose activity change, negative = inhibition, usual class: inhibitors; AID 485364; further: on the % scale 0 is the no-effect control and ±100 the full control effect; nearly all actives have a fitted effect of over 60% in size
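Kinetic colorimetric format: TGR-catalysed, NADPH-driven DTNB reduction monitored via TNB absorbance. Enzyme dispensed at 20 nM; compound exposure 15 min at room temperature before reaction start.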
AmpC no deterg = inhibitors of E. coli AmpC beta-lactamase without detergent; AID 485341; 0.52% of 330,000 active; Potency, µM (highest dose often 57.1 µM), for the others: at the top dose activity change, negative = inhibition, most hits filed as inhibitors; AmpC nitrocefin hydrolysis, absorbance 480 nm, 0.0001% Triton;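 further: plate controls were no compound for no effect and no enzyme for full effect; nearly all actives have a fitted effect of over 20% in size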
Target sequence (P00811 whole entry, looked up): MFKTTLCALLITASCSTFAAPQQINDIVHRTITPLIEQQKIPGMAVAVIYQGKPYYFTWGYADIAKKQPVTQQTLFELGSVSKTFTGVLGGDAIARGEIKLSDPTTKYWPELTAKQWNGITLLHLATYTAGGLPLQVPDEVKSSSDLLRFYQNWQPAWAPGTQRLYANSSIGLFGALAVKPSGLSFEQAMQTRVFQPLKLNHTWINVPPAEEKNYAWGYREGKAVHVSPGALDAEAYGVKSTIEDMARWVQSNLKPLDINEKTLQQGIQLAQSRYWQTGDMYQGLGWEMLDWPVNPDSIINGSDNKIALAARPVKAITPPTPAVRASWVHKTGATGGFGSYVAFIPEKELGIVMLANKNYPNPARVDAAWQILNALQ
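AmpC (5.3 nM in the dispensed reagent) in 20 mM phosphate pH 7.0 with 0.01% (detergent screen) or 0.0001% Triton X-100 was preincubated with compounds for 15 min at room temperature. Nitrocefin was then added from an 800 uM solution, and hydrolysis was followed at 480 nm.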
AmpC inh detg = AmpC beta-lactamase inhibition with detergent present; P00811; AmpC hydrolysis of nitrocefin, absorbance 480 nm, 0.01% Triton; 0.041% of 370,000 active; Potency, µM (doses to about 114 µM), inactives show at the highest dose activity change, negative = inhibition, actives largely listed as inhibitors;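 further: 0% = no-compound wells and -100% = no-enzyme wells; nearly all actives have a fitted effect of over 25% in size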
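AmpC (5.3 nM in the dispensed reagent) in 20 mM phosphate pH 7.0 with 0.01% (detergent screen) or 0.0001% Triton X-100 was preincubated with compounds for 15 min at room temperature. Nitrocefin was then added from an 800 uM solution, and hydrolysis was followed at 480 nm.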
Active calls of the source: *; [ ] = dose if it differs, or a comment. Unless noted, the call rests on the fitted dose curve; in most records, active means well fitted curve in the direction sought with a large enough effect; inconclusive means small, poorly fitted or top-dose-only effect, or another doubt; inactive means no such curve, though single readings can be large; an effect the other way counts as inactive or inconclusive. Potency means the concentration at half of the fitted maximal effect.

Screening CN(C)[C@@H]1C(=O)C(C(N)=O)=C(O)[C@@]2(O)C(=O)C3=C(O)c4c(O)cccc4[C@@](C)(O)C3C[C@@H]12 (some centres not stated) returned Pf growth 96h 2.08µM*, Pf growth 48h 7.38µM*, Sm TGR block -20.5%, AmpC no deterg -32.2% and AmpC inh detg -18.4%.
`Cc1ccc(-c2cc(=O)c3cc(C)ccc3[nH]2)cc1` gave Pf growth 96h inconclusive, SARS PLpro yeast 4.3%, Pf growth 48h -6.1%, Sm TGR block -9.9%, AmpC no deterg -32.1% and AmpC inh detg inconclusive.
Screening CCO[C@@H]1OC(C(=O)N2CCN(Cc3ccccc3)CC2)=C[C@H](c2ccc(C(F)(F)F)cc2)[C@H]1CCCO returned Pf growth 96h 14.7µM*, SARS PLpro yeast -0.2%, Pf growth 48h inconclusive, Sm TGR block inconclusive, AmpC no deterg 182.2% and AmpC inh detg -3.8%.
For CCOc1ccc(N2C(=O)C(CC(=O)Nc3ccccc3)N(Cc3ccccn3)C2=S)cc1 (configuration not stated) the results were Pf growth 96h 9.28µM*, SARS PLpro yeast 3.9%, Pf growth 48h inconclusive, Sm TGR block 1.7%, AmpC no deterg 128.1% and AmpC inh detg inconclusive.
N#Cc1c(-c2ccco2)cc(-c2ccc(F)cc2)nc1N was read as Pf growth 96h 1.6%[5.75 µM], SARS PLpro yeast 0.0%, Pf growth 48h -8.7%, Sm TGR block 6.31µM*, AmpC no deterg -38.1% and AmpC inh detg -4.4%.
`COc1ccc(C(=O)N/C(=C\c2cccc3ccccc23)C(=O)N2CCN(C)CC2)cc1` gave Pf growth 96h inconclusive, SARS PLpro yeast 0.6%, Pf growth 48h inconclusive, Sm TGR block -15.8%, AmpC no deterg 177.4% and AmpC inh detg inconclusive.
Screening COc1ccc(OCC(=O)Nc2nonc2NC(=O)COc2ccc(OC)cc2)cc1 returned Pf growth 96h 9.28µM*, SARS PLpro yeast -0.3%, Pf growth 48h 57.9%, Sm TGR block 11.3%, AmpC no deterg -4.0%[2.29 µM] and AmpC inh detg 0.7%.
Screening O=C(OCC#CCSc1nnc(-c2cccc3ccccc23)s1)c1cccs1 returned Pf growth 96h 7.8%, SARS PLpro yeast 1.8%, Pf growth 48h -11.9%, Sm TGR block 1.0%, AmpC no deterg -22.1% and AmpC inh detg 2.3%.
For Cc1ccc(Nc2cc(C)nc3ncnn23)c(C)c1 the results were Pf growth 96h 1.47µM*, SARS PLpro yeast 1.9%, Pf growth 48h -9.6%, Sm TGR block 16.4%, AmpC no deterg -4.8% and AmpC inh detg 1.6%.
`Cc1ccc(OP(N)(=O)Oc2ccc(C)cc2)cc1` gave Pf growth 96h 5.86µM*, SARS PLpro yeast -7.5%, Pf growth 48h inconclusive, Sm TGR block 9.0%, AmpC no deterg -15.6% and AmpC inh detg inconclusive.
For CCN1CCC(N(Cc2ccc(F)cc2)C(=O)Nc2cccc(C(F)(F)F)c2)CC1 the results were Sm TGR block 9.7% and AmpC inh detg 17.3%.
`O=S(=O)(c1ccccc1)c1nnn2c1nc(Nc1ccccc1)c1cc(Cl)ccc12` gave Sm TGR block 3.0% and AmpC inh detg 7.4%.
For COc1ccc(C(CNC(=O)c2oc3ccccc3c2C)N2CCCC2)cc1 (configuration not stated) the results were Pf growth 96h 9.28µM*, SARS PLpro yeast -0.8%, Pf growth 48h 9.28µM*, Sm TGR block -5.8%, AmpC no deterg 56.8% and AmpC inh detg -2.7%.
For Cc1c(Br)c(O)c(Br)c2sc(=O)oc12 the results were Pf growth 96h inconclusive, SARS PLpro yeast -1.1%, Pf growth 48h inconclusive, Sm TGR block 2.82µM*, AmpC no deterg 20µM* and AmpC inh detg -3.9%.
